From PubChem BioAssay
Shown are actives, neighbours in structure and some others; about 6.8% of the full set was active somewhere.
Pf Dd2 inh = P. falciparum Dd2 growth inhibitors, primary screen, SYBR Green fluorescence, single dose replicates; 72 h; hits give low values; activity change, % at 10 µM; 94,000 tested, 2.3% active; AID 1159554, 2015; in the data active = activity change below about -80%; inconclusive = no clear call, values can overlap the other calls
T cruzi growth-1 = T. cruzi intracellular proliferation inhibitors, primary screen, cell-based, beta-gal Tulahuen parasites, NIH3T3 host, luminescence | T. cruzi beta-gal in NIH3T3, GalScreen luminescence, 90 h | inhibition, % at 8.34 µM | 77,000 tested, 5.9% active | AID 624255, 2012;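 active = mean inhibition above about 93%, with at least 55% of replicates each passing it, limit read from the data, passing the limit was not always enough; inconclusive = only one of those two conditions holds; inactive = neither condition holds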
C diff growth = C. difficile growth inhibitors, primary screen, HTS | Clostridium difficile clinical isolate growth, OD600, 24 h; hits give low values | growth activity, negative = inhibition, % at 16 µg/mL (by protocol) | 86,000 tested, 0.25% active;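 active = mean growth activity at or below -80% and every replicate also at or below -80%; inconclusive = mean at or below -80% but some replicate above -80%; inactive = mean growth activity above -80%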;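 also: 0% = DMSO wells and -100% = levofloxacin 16 µg/mL wells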
T cruzi growth-2 = T. cruzi intracellular proliferation inhibitors, confirmation, cell-based, NIH3T3 host, beta-gal parasite, luminescence, cherry-pick | T. cruzi beta-gal in NIH3T3, GalScreen luminescence, 90 h | inhibition, % at 8.35 µM | AID 651739, 2012 | 5,600 tested, 72% active | shares compounds with T cruzi growth-1;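 active = mean replicate inhibition above about 95% and at least 55% of replicates individually reaching it, limit read from the data; inconclusive = only one of the two criteria is met; inactive = neither criterion is met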
T cruzi growth-3 = inhibitors of intracellular T. cruzi replication, confirmation, NIH3T3 host cells, beta-gal parasites, cherry-pick, set 2; shares compounds with T cruzi growth-1; T. cruzi beta-gal in NIH3T3, GalScreen luminescence, 90 h; inhibition, % at 2.09 µM; 5,600 tested, 21% active;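 active = mean inhibition above about 95%, with at least 55% of replicates also reaching it, limit read from the data; inconclusive = meets just one of the two conditions; inactive = meets neither condition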;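 also: plate controls were neutral control median for no effect and positive control median for full effect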
3T3 cytotox = cytotoxicity in mouse NIH/3T3 fibroblasts, confirmation, cytotoxicity control for T. cruzi proliferation inhibitor project, cell-based, cherry-pick, single point; shares compounds with T cruzi growth-1; NIH/3T3 viability, CellTiter-Glo ATP luminescence, 90 h; cytotoxicity (signal decrease), % at 8.35 µM; 5,600 tested, 14% active; AID 651742, 2012;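 active = mean signal decrease across replicates above about 35% based on untreated-well scatter, with enough replicates individually passing, limit read from the data; inconclusive = no rule stated though some were filed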;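 also: 0% = median of neutral control wells and 100% = median of positive control wells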
NIH3T3 tox 2 = NIH/3T3 fibroblast cytotoxicity, confirmation, cytotoxicity control, cell-based, cherry-pick, single point, set 2. shares compounds with T cruzi growth-1. NIH/3T3 viability, CellTiter-Glo ATP luminescence, 90 h. inhibition, % at 24.9 µM. 5,600 tested, 56% active;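 active = mean loss of cell viability signal at or above a set limit, and enough replicates individually reaching it; inconclusive = meets only the mean limit or only the replicate share; inactive = meets neither condition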;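 also: 0% = median of neutral control wells and 100% = median of positive control wells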
* = called active by the depositor.

Results for N#Cc1cccc(-c2ccc3c(c2)[C@@H]2[C@@H](CCN2Cc2cncnc2)[C@H](CO)N3)c1 ?
Pf Dd2 inh: -78; T cruzi growth-1: 112*; C diff growth: -10; T cruzi growth-2: 115*; T cruzi growth-3: 81; 3T3 cytotox: 6; NIH3T3 tox 2: 40*

How did O=C(C[C@@H]1CC[C@H](NC(=O)CN2CCOCC2)[C@@H](CO)O1)NCCc1ccncc1 do in these assays?
Pf Dd2 inh: 8; T cruzi growth-1: 68

How did C[C@H](CO)N1C[C@H](C)[C@H](CN(C)S(=O)(=O)c2ccc(F)cc2)OCCCC[C@H](C)Oc2ccc(NC(=O)NC3CCCCC3)cc2C1=O do in these assays?
Pf Dd2 inh: -30; T cruzi growth-1: 88; C diff growth: 10

Results for C[C@H](O)C#Cc1ccc2c(c1)O[C@@H](CN(C)Cc1ccncc1)[C@H](C)CN([C@H](C)CO)S2(=O)=O ?
Pf Dd2 inh: -42; T cruzi growth-1: 113*; C diff growth: 1; T cruzi growth-2: 100*; T cruzi growth-3: 73; 3T3 cytotox: 30; NIH3T3 tox 2: 39*

What do the screens show for `COc1cccc(NC(=O)N2CC3(C2)[C@@H](c2ccccc2)[C@H](CO)N3C(C)=O)c1`?
Pf Dd2 inh: 23; C diff growth: -3

How did OC[C@H]1[C@H](c2ccc(-c3ccccc3)cc2)[C@@H]2CN(CCC(F)(F)F)CCCCN12 do in these assays?
Pf Dd2 inh: -65; T cruzi growth-1: 106*; C diff growth: 21; T cruzi growth-2: 100*; T cruzi growth-3: 75; 3T3 cytotox: 65*; NIH3T3 tox 2: 102*

Results for C[C@H](CO)N1C[C@H](C)[C@@H](CN(C)S(=O)(=O)c2ccc(Cl)cc2)OCCCC[C@H](C)Oc2ccc(NC(=O)C3CCCCC3)cc2C1=O ?
Pf Dd2 inh: -67; T cruzi growth-1: 107*; C diff growth: 6; T cruzi growth-2: 104*; T cruzi growth-3: 46; 3T3 cytotox: -22; NIH3T3 tox 2: -4

How did O=C(Cc1ccccn1)N[C@@H]1CC[C@@H](CCNC(=O)c2cc(Cl)cc(Cl)c2)O[C@@H]1CO do in these assays?
Pf Dd2 inh: 9; T cruzi growth-1: 3

How did C[C@@H]1CN([C@@H](C)CO)C(=O)Cc2cc(NS(C)(=O)=O)ccc2O[C@@H]1CN(C)S(=O)(=O)c1cccs1 do in these assays?
Pf Dd2 inh: -3; T cruzi growth-1: 23; C diff growth: -4

What do the screens show for `CCCNC(=O)C[C@H]1CC[C@H]2[C@@H](COC[C@@H](O)CN2C(=O)Nc2ccc3c(c2)OCO3)O1`?
Pf Dd2 inh: 0; T cruzi growth-1: 14

How did Cc1noc(C)c1S(=O)(=O)N(C)C[C@@H]1OCCCC[C@@H](C)Oc2ccc(NC(=O)Nc3ccc(F)cc3)cc2C(=O)N([C@H](C)CO)C[C@H]1C do in these assays?
Pf Dd2 inh: -47; T cruzi growth-1: 75; C diff growth: -5

How did Cc1noc(C)c1S(=O)(=O)N(C)C[C@H]1OCCCC[C@H](C)Oc2ccc(NC(=O)Nc3ccc(F)cc3)cc2C(=O)N([C@@H](C)CO)C[C@@H]1C do in these assays?
Pf Dd2 inh: -71; T cruzi growth-1: 87; C diff growth: 2

What do the screens show for `O=C(Nc1ccc2c(c1)OCO2)N[C@@H]1CC[C@@H](CCNC(=O)C2CCOCC2)O[C@@H]1CO`?
C diff growth: -1
